Vaccinia pol inh – vaccinia E9 polymerase processive synthesis inhibitors, primary screen, biochemical, absorbance | in vitro processive DNA synthesis, absorbance read-out; stronger effect = lower value | normalized absorbance, % (concentration not given with the values) | actives 0.94% (n = 46,000); in the data active means normalized absorbance mostly below about 85%, no sharp cut-off; inactive means mostly above about 86%
Of the large screens only hits and unclear results are named; the others gave an inactive call; ! = a repeat was not active. This is one part of a sample in which hits are shown more often than they occur.

CCOC(=O)c1c(NC(=O)/C=C\C(=O)O)sc(C)c1-c1ccccc1	Vaccinia pol inh 63
O=C1NC(=O)N(c2ccccc2)C(=O)/C1=C/c1ccco1	none
COC(=O)c1ccc2c(=O)nc3n(c2c1)Cc1ccccc1-3	none
COc1ccc(OC)c(-n2cc(-c3ccccc3)nc2SC)c1	none
CSc1ccc(/C=C2\CC/C(=C\c3ccc(SC)cc3)C2=O)cc1	none
Cc1ccc(-c2cc(N)n(-c3ccccc3)n2)cc1	none
COc1ccc2nc(/N=C(\N)NC(=O)N3c4ccccc4Sc4ccccc43)nc(C)c2c1	none
CNCC(O)Cn1c2ccccc2c2ccccc21 (stereo unspecified)	Vaccinia pol inh 77.6
CCN1CCCC1CNC(=O)C1c2ccccc2C(=O)N(CCOC)C1c1ccc(F)cc1 (stereo unspecified)	none
CCOC(=O)c1c(C)n(Cc2ccccc2)c2ccc(O)cc12	none
COc1ccc2cc3cc(C(=O)NCCN(C)C)oc3nc2c1	Vaccinia pol inh 39.9
O=C(O)c1cccc(-c2ccc(/C=c3/sc4nc5ccccc5n4c3=O)o2)c1	none
O=C1C=CC(=O)c2c(O)cccc21	Vaccinia pol inh 74.4
O=C(CC1CCCC1)NC12CC3CC(CC(C3)C1)C2	none
COC(=O)C(C)Oc1nc(C)c(Br)c(OC)n1 (stereo unspecified)	none
Cc1ccn2cc(CCNC(=O)c3ccc(C(F)(F)F)cc3)nc2c1	none
NC(=NCc1ccccc1)NC(=O)c1nc(Cl)c(N)nc1N	Vaccinia pol inh 59!
CC(=O)Nc1ccc(Cl)c(Cl)c1	none
CCC(C)NC(=O)C1CCN(S(=O)(=O)c2ccc3nc4c(c(C(=O)O)c3c2)CCCC4)CC1 (stereo unspecified)	none
O=C1CSC(=S)N1/N=C/c1cc(Br)cc(Br)c1O	Vaccinia pol inh 81
Cn1cc(SCC(=O)NC2CCCCC2)c2ccccc21	none
Cc1cc(Nc2ccccc2)nc(Nc2ccccc2)n1	none
O=C(/C=C/c1ccc(Br)o1)Nc1ccc(F)cc1F	none
Cc1ccc(C(=O)NCCN2CCCC2)cc1	none
CCc1ccc2c(c1)c1nc3ccccc3nc1n2CC	none
OC(CN1CCNCC1)Cn1c2ccc(Br)cc2c2cc(Br)ccc21 (stereo unspecified)	Vaccinia pol inh 31
O=C(NCCc1ccc(Cl)cc1)C(c1ccccc1)c1ccccc1	none
O=c1c2cc(-c3ccccc3)sc2ncn1/N=C/c1cccs1	none
Cc1cccc(N(C)C(=O)c2ccc3c(=O)n4c(nc3c2)CCCCC4)c1	none
CCc1nn(CC(=O)N2CCC(C(N)=O)CC2)c(=O)c2cc3sccc3n12	none
O=C1CCC(c2ccccc2)CC1	Vaccinia pol inh 66
N[C@@H](CCC(=O)N[C@@H](CS)C(=O)NCC(=O)O)C(=O)O	none
CN(C)/C=C/C(=O)c1ccc2c(c1)CCO2	none
Cc1cc2c(C(C)C)c(O)c(O)c(C=O)c2c(O)c1-c1c(C)cc2c(C(C)C)c(O)c(O)c(C=O)c2c1O	Vaccinia pol inh 18
CS(=O)(=O)N1CCSC1c1ccc(Cl)cc1 (stereo unspecified)	none
O=C(CN1C(=O)/C(=C\C=C\c2ccccc2)SC1=S)Nc1ccc(F)cc1	none
c1ccc(-c2csc3ncnc(NCCCn4ccnc4)c23)cc1	none
COc1ccc2cc3cc(C(=O)NCCCN4CCCCCC4)sc3nc2c1	Vaccinia pol inh 40.1
CC1CCCCN1C(=O)CSc1nnc(-c2ccccc2)o1 (stereo unspecified)	none
CCOC(=O)c1sc(Nc2ccccc2)nc1C	none
CCOc1cc(C2CC(=O)NC(SCc3ccccc3)=C2C#N)ccc1O (stereo unspecified)	none
Fc1ccc2nc(Nc3nc4ccc(F)cc4s3)sc2c1	none
O=C(/C=N/O)NCc1ccccn1	none
CCOc1ccc(NC(=O)CSc2nccn2-c2ccccc2)cc1	none
COc1ccc(-c2nc3ccccc3n2C(=O)c2ccccc2C(=O)O)cc1	none
Oc1c(Cl)cc(Cl)cc1/C=N/c1nc2c(s1)CCCC2	none
Cc1ccc(C(=O)NCc2ccc3[nH]c4c(c3c2)CCCC4)cc1C	none
O=C1NC(=S)N/C1=C\c1ccco1	none
OC(CSc1ccc(F)cc1)CN1CCN(c2cccc(C(F)(F)F)c2)CC1 (stereo unspecified)	none
N/C(=N\c1nc(=O)c2ccccc2s1)NC(=O)c1ccc(Cl)c(Cl)c1	none
Cn1c(C(=O)NC2CC2)cc2c(=O)n(C)c3ccccc3c21	none
C=C(NCc1ccco1)c1ccc(Cl)cc1	none
O=C(O)c1oc2ccccc2c1CSc1ccccn1	none
Cc1ccc2oc(=O)c3cc(C(=O)NCCN4CCCCC4C)sc3c2c1 (stereo unspecified)	Vaccinia pol inh 62
Cc1ccc(-c2onc3ccc(Cl)cc23)cc1	none
O=C1/C(=C/c2cc3ccccc3o2)CC/C1=C\c1cc2ccccc2o1	none
N/N=C1\CCCc2c1[nH]c1ccc(C(=O)NN)cc21	Vaccinia pol inh 46
CC(C)Cn1c(CCNC(=O)c2ccccc2)nc2ccccc21	none
C[n+]1cc2c3c(ccc2c2ccc4cc5c(cc4c21)OCO5)OCO3	none
O=C1OC(c2ccccc2)OC(=O)C1=C/C=C/c1ccccc1 (stereo unspecified)	none
CN1CCN(CCNC(=O)c2cc3c(=O)n(C)c4ccccc4c3n2C)CC1	Vaccinia pol inh 62.0
CCOC(=O)Cn1c(=O)c(-c2ccccc2N)nc2ccccc21	none
COc1ccc2cc3cc(C(=O)NCCN4CCN(c5ccccc5F)CC4)oc3nc2c1	none
O=C(NCCCN1CCCCC1)c1ccc2c(c1)sc1nc(-c3ccccc3)cn12	Vaccinia pol inh 58.1
Cc1cc(C)nc(NC2=NCCN2)n1	Vaccinia pol inh 48
CCN1C=C/C(=C\c2cc[n+](CC)c3ccccc23)c2ccccc21	Vaccinia pol inh 65
NC(=O)c1cc(S(=O)(=O)N2CCOCC2)ccc1F	none
Cn1nc(C(F)(F)F)c(C(=O)Nc2ccc(F)cc2F)c1Cl	none
COc1ccc(-c2csc3ncnc(NCCO)c23)cc1	none
CCOC(=O)Cc1csc(NC(=O)c2cc(Cl)sc2Cl)n1	none
COC(CNC(=O)c1cc2c(C)nc3ccccc3c2o1)OC	none
CCOc1ccc(-n2ccnc2SCC(=O)Nc2ccc(Cl)cc2)cc1	none
c1ccc(-c2nc(N3CCCC3)nc3ccccc23)cc1	none
O=C(/C=C/c1ccc(Br)o1)/C=C/c1ccc(Br)o1	Vaccinia pol inh 49
OC(CN1CCNCC1)Cn1c2ccccc2c2cc(Br)ccc21 (stereo unspecified)	Vaccinia pol inh 56
N#CC(CCN1CCN(c2ccccc2)CC1)(c1ccccc1)c1ccccc1	none
CC[n+]1ccc(C)c2ccccc21	none
CCOC(=O)c1csc(NC(=O)c2ccc(S(=O)(=O)N(CC)CC)cc2)n1	none
Cc1ccccc1-n1c(C)[n+](C)c2ccccc21	none
Cc1cc(NCCNc2ccccc2)c2ccc3ccccc3c2n1	Vaccinia pol inh 71.6
O=C(O)c1ccc(N2N=C(C(F)(F)F)/C(=C/c3ccc(OC(=O)c4cccs4)cc3)C2=O)cc1	Vaccinia pol inh 23
CN(C)c1ccc(/C=C2\SC(=O)NC2=O)cc1	none
CSc1ccc(CCNC(=O)c2cc3c(s2)-c2ccccc2S(=O)(=O)C3)cc1	none
O=C(/C=C\c1ccc2c(c1)OCO2)NC1(C(=O)Nc2ccc3c(c2)OCO3)CCCCC1	none
Cc1[nH]c(=O)[nH]c(=O)c1S(=O)(=O)N1CCCCC1C (stereo unspecified)	none
CC(C)Nc1ccc(Nc2ccccc2)cc1	none
Cc1cc2ccccn2c1C(=O)c1cccc(S(=O)(=O)N(C)C)c1	none
O=c1ccc(-c2ccc(S(=O)(=O)NC3CCCCC3)s2)n[nH]1	none
O=C1c2cccc3cccc(c23)C(=O)N1c1ccc(O)cc1	none
CCOc1ccc(-c2c(C#N)c(N)nc(SCC#N)c2C#N)cc1	none
O=C1Nc2ccccc2O/C1=C\c1ccccc1	none
CN1CCC(NS(=O)(=O)c2ccc(I)cc2)CC1	none
O=C(CCCc1ccccc1)NC1CC1	none
CC1=CCC(Cc2nc3ccccc3o2)C1(C)C (stereo unspecified)	none
